From PubChem BioAssay (NCI)
Several values for one entry are separate records, joined by “and”; a condition that tells them apart may be missing. Equal entries are not always repeated. Compounds without any hit were thinned out: in the full panel of roughly 83,000, 20% have a hit.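 Cell lines were cultured in 96-well plates, exposed to a single compound concentration, and assessed for percent growth 48 hours later.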 Activity calls are given as the source filed them. The calls were made as follows: active = growth percent below 10; inactive = the rest.

tested on: HL-60(TB) leukemia; experiment: NCI-60 one-dose screen, 48 h (100 = growth as untreated, 0 = no growth, -100 = all killed); details: 10 µM unless noted

**Q.** Which growth does the source give for `CC1=CSC2=NC(c3ccc(Cl)c(Cl)c3)=CC(c3ccc(Cl)cc3)N12` (stereo not given) here?
**A.** The growth was 47.7% (inactive).

**Q.** Which growth does the source give for `CC1=Nc2cnc(Nc3ccc(OCCN4CCCCC4)cc3)nc2Nc2ccccc21` here?
**A.** The growth was 65.1% (inactive).

**Q.** How did the growth turn out when `CCCCCCCNc1nc(C=O)ncc1-c1ccc(C(F)(F)F)cc1` was run?
**A.** Its growth is 64.4% (inactive).

**Q.** Which growth does the source give for `CN(C)CCOc1ccc(-c2nc3ccc(-c4nc5ccc(N6CCN(C)CC6)cc5[nH]4)cc3[nH]2)cc1` here?
**A.** The growth was 72.1% (inactive).

**Q.** For `CCOc1ccc(Nc2nc(-c3c(C)nc4ncccn34)cs2)cc1`, which growth is on record?
**A.** Its growth is -34.1% (active).

**Q.** How did the growth turn out when `Cc1nc2cc(Nc3nc(N4CCOCC4)nc(N4CCN(C)CC4)n3)ccc2n1Cc1ccccc1` was run?
**A.** The growth was 103% (inactive).

**Q.** `Cc1nc2nc(C(F)(F)F)[nH]c2nc1C` was tested. Which growth did it give?
**A.** The growth was 98.8% (inactive).

**Q.** With `CC(C)(C)c1ccc(S(=O)(=O)N[C@H]2CC[C@H]3[C@@H]4CCc5cc(OS(=O)(=O)O)ccc5[C@H]4CC[C@]23C)cc1` as the compound, how does the growth read?
**A.** Its growth is 19.6% (inactive).

**Q.** `CCCC1CCC(O)(C(C)(O)C(=O)NC2C(=O)N3NCCCC3C(=O)N(O)C(C)C(=O)N3NCCCC3C(=O)N3NCC(O)CC3C(=O)NC(C)C(=O)OC2C(C)C)OC1CC` (stereo not given) was tested. Which growth did it give?
**A.** Its growth is -91.3% (active).

**Q.** With `O=CN1N=C(c2ccc(Cl)cc2)CC1c1cccc(Nc2ccnc3cc(Cl)ccc23)c1` (stereo not given) as the compound, how does the growth read?
**A.** Its growth is -24.6% (active).

**Q.** `ClC/C=C/CSc1ncnc2nc[nH]c12` was tested. Which growth did it give?
**A.** The growth was 97.9% (inactive) and 95.6% (inactive).

**Q.** For `O=C(O)[C@@H]1c2ccccc2-c2ccccc2[C@H]1C(=O)O`, which growth is on record?
**A.** Its growth is 91.3% (inactive).

**Q.** Which growth does the source give for `O=S(=O)(c1ccc(N/N=C\c2ccccc2)cc1)c1ccc(N/N=C/c2ccccc2)cc1` here?
**A.** The growth was 94.8% (inactive).

**Q.** With `Cn1ncc2c(Nc3ccc(O)cc3)nc(Cl)nc21` as the compound, how does the growth read?
**A.** The growth was 95.1% (inactive).

**Q.** With `C#CCOc1ccc2ncnc(Nc3ccc(NC(=O)CCl)cc3)c2c1` as the compound, how does the growth read?
**A.** The growth was -57.5% (active).

**Q.** With `O=c1c2ccccc2oc2ccc(OCCCCCN3CCCCCC3)cc12` as the compound, how does the growth read?
**A.** Its growth is 38% (inactive).

**Q.** How did the growth turn out when `COc1ccc(/C=C/C(=O)c2cc(OC)c(OC)c(OC)c2)cc1OCc1cn(Cc2ccc(F)cc2)nn1` was run?
**A.** The growth was 69.4% (inactive).

**Q.** `O=[N+]([O-])c1ccc(NC2CCCCC2)nc1` was tested. Which growth did it give?
**A.** Its growth is 110% (inactive).

**Q.** How did the growth turn out when `O=C(Nc1ccc(Cl)cc1F)c1ccccc1O` was run?
**A.** The growth was 19.9% (inactive).

**Q.** Which growth does the source give for `Cc1cccc(/C=C\C(=O)c2ccccc2)c1` here?
**A.** Its growth is 98.8% (inactive) and 58.7% (inactive).

**Q.** How did the growth turn out when `COc1ccc(-c2[nH]nc(N)c2-c2cc(OC)c(OC)c(OC)c2)cc1` was run?
**A.** Its growth is -34.9% (active).

**Q.** Which growth does the source give for `CCCCCCCC12Cc3ccccc3C1=Nc1c(c3ccccc3n1C)C2=O` (stereo not given) here?
**A.** Its growth is 91.4% (inactive).

**Q.** For `Oc1c(Cl)cc(Cl)cc1Sc1cc(Cl)cc(Cl)c1O`, which growth is on record?
**A.** The growth was 28% (inactive) and -16.5% (active) and 52.9% (inactive).

**Q.** With `CN(C)c1ncnc2c1nnn2C1OC(CO)C(O)C1O` (stereo not given) as the compound, how does the growth read?
**A.** The growth was 4.4% (active).

**Q.** Which growth does the source give for `Cc1ccc([C@@H]2C[C@H](O)Cc3ccccc3N2)s1` here?
**A.** Its growth is 121% (inactive).
